PubChem BioAssay (Tox21)
“And” between values parts separate entries of the source, which are not always exact repeats. Equal values may be shown once. Inconclusive results are not listed. A structure can be active in one record and inactive in another. The source made the active and inactive calls. Unless noted, calls follow the shape of the dose curve; as a rule, active = well fitted curve in the direction sought with a large enough effect in the repeat runs; inconclusive = weak or mixed curves; inactive = no such curve, though single readings can be large; an effect the other way counts as inactive or inconclusive.

Assays:
[1] = qHTS assay to identify small molecule antagonists of the glucocorticoid receptor (GR) signaling pathway - cell viability counter screen (AID 720693); also: nearly all actives have a fitted effect of over 55% in size
[2] = qHTS assay for identifying genotoxic compounds that show differential cytotoxicity against isogenic chicken DT40 cell lines with known DNA damage response pathways - wild type cell line (AID 743012); also: nearly all actives have a fitted effect of over 60% in size
How it was run: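 Wild-type DT40 cells (300/well) exposed to compounds for 40 hours at 37 C/5% CO2. Viability read by CellTiter-Glo luminescence after 30 min at room temperature.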

[3] = qHTS assay for identifying genotoxic compounds that show differential cytotoxicity against isogenic chicken DT40 cell lines with known DNA damage response pathways - Rev3 mutant cell line (AID 743014); also: nearly all actives have a fitted effect of over 55% in size
[4] = qHTS assay for identifying genotoxic compounds that show differential cytotoxicity against isogenic chicken DT40 cell lines with known DNA damage response pathways - Rad54/Ku70 mutant cell line (AID 743015); also: nearly all actives have a fitted effect of over 60% in size
[5] = qHTS assay to identify small molecule antagonists of the androgen receptor (AR) signaling pathway - cell viability counter screen (AID 743033; also: nearly all actives have a fitted effect of over 45% in size)
[6] = qHTS assay to identify small molecule antagonists of the androgen receptor (AR) signaling pathway using the MDA cell line - cell viability counter screen (AID 743041; also: nearly all actives have a fitted effect of over 45% in size)
How it was run: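 MDA-kb2 AR-luc cells (MMTV-luciferase, AR/GR responsive) treated with compounds plus R1881 agonist for 16 h at 37C. CellTiter-Fluor added at 15.5 h; fluorescence read after 30 min in the same wells.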

[7] = target: Androgen receptor (Homo sapiens) (UniProt P10275); experiment: qHTS assay to identify small molecule antagonists of the androgen receptor (AR) signaling pathway (AID 743035; active = well fitted inhibition curve with a large enough effect in the signal ratio in the repeat runs, not every such curve was filed as active; the % refers to the signal ratio)
How it was run: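 HEK293 cells stably carrying UAS-beta-lactamase reporter, 2,000/well, given compounds plus R1881 agonist and incubated 16 h at 37C. LiveBLAzer B/G FRET substrate then added for 2 h at room temperature before fluorescence reading.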

[8] = target: Androgen receptor (Homo sapiens) (UniProt P10275); experiment: qHTS assay to identify small molecule agonists of the androgen receptor (AR) signaling pathway (AID 743036; active = well fitted activation curve with a large enough effect in the signal ratio in the repeat runs, with a control signal flat, not every such curve was filed as active; the % refers to the signal ratio)
How it was run: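 Beta-lactamase under UAS control, stably integrated in HEK293 GripTite cells, reports receptor activation. After 16 h compound treatment, cells received FRET substrate for 2 h at room temperature before fluorescence reading.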

[9] = target: Androgen receptor (Homo sapiens) (UniProt P10275); experiment: qHTS assay to identify small molecule agonists of the androgen receptor (AR) signaling pathway using the MDA cell line (AID 743040; also: nearly all actives have a fitted effect of over 20% in size); details: MDA-kb2 AR-luc cells, MMTV luciferase, 16 h; activity change: at 70.3 µM (top of the series), stronger effect = higher value
How it was run: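 MDA-kb2 breast carcinoma cells carrying MMTV-luciferase (responsive to AR and GR), plated 5 h then treated 16 h with compounds at 37C, 0% CO2. Read-out was ONE-Glo luminescence after 30 min at room temperature.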

[10] = target: Androgen receptor (Homo sapiens) (UniProt P10275); experiment: qHTS assay to identify small molecule antagonists of the androgen receptor (AR) signaling pathway using the MDA cell line (AID 743042; also: nearly all actives have a fitted effect of over 55% in size)
How it was run: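 MDA-kb2 breast carcinoma cells carrying MMTV-luciferase (AR/GR responsive) were co-treated with compounds and the agonist R1881 for 16 h at 37C. Inhibition read as ONE-Glo luminescence; CellTiter-Fluor fluorescence measured in parallel for cytotoxicity.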

Measured: Potency
Potency is read from the fitted curve at half-maximal effect.

Androgen receptor (Homo sapiens), sequence (P10275 whole entry, looked up): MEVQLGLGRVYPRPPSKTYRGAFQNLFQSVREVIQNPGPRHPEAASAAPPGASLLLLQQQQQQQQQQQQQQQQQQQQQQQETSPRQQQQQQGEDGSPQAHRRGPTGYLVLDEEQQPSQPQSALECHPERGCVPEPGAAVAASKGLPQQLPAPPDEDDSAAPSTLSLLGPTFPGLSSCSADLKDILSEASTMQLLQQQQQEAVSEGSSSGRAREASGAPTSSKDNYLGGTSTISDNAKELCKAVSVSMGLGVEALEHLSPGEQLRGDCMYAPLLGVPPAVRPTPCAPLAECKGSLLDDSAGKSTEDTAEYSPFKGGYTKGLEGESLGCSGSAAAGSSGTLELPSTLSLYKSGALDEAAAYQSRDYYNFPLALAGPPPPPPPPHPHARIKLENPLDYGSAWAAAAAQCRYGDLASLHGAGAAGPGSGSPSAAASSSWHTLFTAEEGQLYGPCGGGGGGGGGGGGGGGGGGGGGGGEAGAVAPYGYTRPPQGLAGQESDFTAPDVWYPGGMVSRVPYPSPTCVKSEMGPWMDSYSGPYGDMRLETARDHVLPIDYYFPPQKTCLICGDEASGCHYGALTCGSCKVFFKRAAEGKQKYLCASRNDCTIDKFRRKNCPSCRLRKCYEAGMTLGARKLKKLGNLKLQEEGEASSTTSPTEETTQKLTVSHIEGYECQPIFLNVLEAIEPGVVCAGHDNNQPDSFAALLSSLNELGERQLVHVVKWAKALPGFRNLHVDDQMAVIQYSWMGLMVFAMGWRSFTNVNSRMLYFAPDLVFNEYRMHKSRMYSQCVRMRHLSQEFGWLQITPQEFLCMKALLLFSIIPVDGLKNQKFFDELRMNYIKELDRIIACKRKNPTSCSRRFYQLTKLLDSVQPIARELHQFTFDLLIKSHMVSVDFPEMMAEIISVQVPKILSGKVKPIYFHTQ

Brc1ccc(Oc2cc(Br)c(Br)cc2Br)c(Br)c1
inactive: [1] | [2] | [3] | [4] | [5] | [6]

CCCCCCCCOC(=O)c1ccccc1C(=O)OCCCCCCCC
inactive: all assays above

COc1ccc(C=O)cc1
inactive: [1] | [2] | [3] | [4] | [5] | [6]

CCCCC(CC)COC(=O)c1ccc(C(=O)OCC(CC)CCCC)c(C(=O)OCC(CC)CCCC)c1 (stereo not given)
not listed: [7]
inactive: all other assays above

C#C[C@]1(O)CC[C@H]2[C@@H]3CCC4=CC(=O)CC[C@]4(C)[C@H]3CC[C@@]21C
inactive: [1] | [2] | [3] | [4] | [5] | [6]

CCOP(=S)(OCC)O/N=C(\C#N)c1ccccc1
inactive: [1] | [2] | [3] | [4] | [5] | [6]

CN(C)c1ccc(C(=O)c2ccc(N(C)C)cc2)cc1
inactive: [1] | [5] | [6]
active: [2] 1.52 µM and 1.37 µM | [3] 762 nM and 969 nM | [4] 1.35 µM and 1.37 µM

COP(=S)(OC)Oc1cc(Cl)c(Cl)cc1Cl
not listed: [8]
inactive: all other assays above

NNC(N)=S
inactive: [1]
active: [2] 28.4 µM | [3] 20.1 µM | [4] 28.4 µM | [5] 14.3 µM

C=C(C)C(=O)OCC1CO1 (stereo not given)
inactive: [1] | [2] | [3] | [4] | [5] | [6]

CCN(CC)C(=O)/C(Cl)=C(\C)OP(=O)(OC)OC
inactive: all assays above

CC(C)=CC1C(C(=O)OCc2coc(Cc3ccccc3)c2)C1(C)C (stereo not given)
inactive and 54.4 µM (active): [3]
inactive and 43.2 µM (active): [4]
inactive: [1] | [5] | [6]
inactive and 38.5 µM (active): [2]

OCC(O)CO
inactive: [1] | [2] | [3] | [4] | [5] | [6]

Oc1ccc(-c2ccccc2)cc1
inactive: [1] | [2] | [4] | [5] | [6]
active: [3] 60.3 µM

O=[N+]([O-])c1cccc2ccccc12
inactive: [1] | [2] | [3] | [4] | [5] | [6]

O=[N+]([O-])c1c(Cl)c(Cl)c(Cl)c(Cl)c1Cl
inactive and 43.3 µM (active): [10]
active: [2] 61.1 µM
inactive and 61.1 µM (active): [4]
not listed: [7]
inactive: all other assays above

Cc1cc(Cl)ccc1OCCCC(=O)O
not listed: [7] | [8]
inactive: all other assays above

CCCCCCCCC(=O)NCc1ccc(O)c(OC)c1
inactive: [1] | [2] | [4] | [5] | [6]
inactive and 68.6 µM (active): [3]

O=C(NC(=O)c1c(F)cccc1F)Nc1ccc(Cl)cc1
inactive: [1] | [2] | [3] | [4] | [5] | [6]

CCC(=O)O[C@H]1CC[C@H]2[C@@H]3CCC4=CC(=O)CC[C@]4(C)[C@H]3CC[C@]12C
inactive and 49 µM (active): [5]
active: [2] 10.1 µM and 19.3 µM | [3] 11.4 µM and 17.2 µM | [4] 12.7 µM and 21.7 µM | [8] 0.0039 µM | [9] 1.3 nM and 1.7 nM
inactive: [1] | [6] | [10]

Nc1ccc(Cl)c(Cl)c1
inactive: [1] | [2] | [3] | [4] | [5] | [6]

CC(C)N(C(=O)SCC(Cl)=C(Cl)Cl)C(C)C
inactive: [1] | [5] | [6]
active: [2] 61.1 µM
inactive and 30.6 µM (active): [4]
inactive and 54.5 µM (active): [3]

Nc1ccc(-c2ccc(N)c(N)c2)cc1N
inactive: [1] | [5]
active: [2] 60.9 µM and 9.69 µM | [3] 60.9 µM and 12.2 µM | [4] 68.4 µM and 12.2 µM

CC(O)CCO (stereo not given)
inactive: [1] | [2] | [4] | [5] | [6]
inactive and 68.6 µM (active): [3]

O=[N+]([O-])c1ccc(O)c([N+](=O)[O-])c1
active: [4] 54.5 µM | [6] 30.8 µM and 61.1 µM | [10] 61.1 µM
not listed: [7] | [8]
inactive: all other assays above

COP(=O)(OC)OC
inactive: all assays above

CCOC(=S)S
active: [2] 24.3 µM and 16.3 µM | [3] 21.7 µM and 16.3 µM | [4] 24.3 µM and 16.3 µM | [5] 13.8 µM and 8.26 µM
inactive: [1]

CCC(C)c1cc([N+](=O)[O-])cc([N+](=O)[O-])c1O (stereo not given)
inactive: [1]
inactive and 30.6 µM (active): [3]
inactive and 27.3 µM (active): [2] | [4]
inactive and 19.5 µM (active): [5]

CCc1cccc(CC)c1N(COC)C(=O)CCl
active: [2] 19.3 µM | [3] 5.91 µM and 5.45 µM | [4] 29.6 µM and 10.9 µM | [7] 26.7 µM and 38.9 µM | [10] 61.1 µM
inactive: [1] | [5] | [8] | [9] | [6]

COC(=O)c1sccc1S(=O)(=O)NC(=O)Nc1nc(C)nc(OC)n1
inactive: [1] | [2] | [3] | [4] | [5] | [6]

CC(C)c1ccc(CO)cc1
not listed: [8] | [9] | [10]
inactive: all other assays above

C=C(C)[C@H]1Cc2c(ccc3c2O[C@@H]2COc4cc(OC)c(OC)cc4[C@@H]2C3=O)O1
active: [2] 59.6 nM and 19.6 nM and 8.6 nM | [3] 119 nM and 11 nM and 8.6 nM | [4] 75 nM and 9.8 nM and 8.6 nM | [5] 62.5 nM and 38.9 nM | [7] 756 nM and 279 nM | [6] 393 nM and 39.1 nM and 30.6 nM | [10] 188 nM and 24.7 nM and 9.7 nM
inactive: [1] | [8] | [9]

Nc1ccncc1
inactive: all assays above

CC(C)Oc1cc(-n2nc(C(C)(C)C)oc2=O)c(Cl)cc1Cl
active: [2] 5.45 µM | [3] 6.11 µM | [4] 60.3 µM and 4.86 µM | [5] 11 µM | [7] 43 µM and 12.3 µM | [10] 38.6 µM
inactive: [1] | [8] | [9] | [6]

Oc1cc(Cl)ccc1Cl
inactive: [1] | [2] | [3] | [4] | [5] | [6]

Oc1cc(Cl)c(Cl)cc1Cl
inactive: [1] | [2] | [5] | [6]
inactive and 68.6 µM (active): [3]
inactive and 61.1 µM (active): [4]

O=C(O)C(F)(F)C(F)(F)C(F)(F)C(F)(F)C(F)(F)C(F)(F)C(F)(F)F
inactive: [1] | [2] | [3] | [4] | [5] | [6]

O=C(O)CC[N+](=O)[O-]
70.8 µM (active) and inactive: [2]
inactive: all other assays above

C=CCc1ccc2c(c1)OCO2
inactive: [1] | [2] | [3] | [4] | [5] | [6]

C#CCOS(=O)OC1CCCCC1Oc1ccc(C(C)(C)C)cc1 (stereo not given)
active: [1] 21.9 µM | [2] 6.12 µM and 2.73 µM | [3] 3.86 µM and 2.17 µM | [4] 4.33 µM and 2.43 µM | [5] 174 nM and 1.74 µM | [6] 4.33 µM

CCOc1cc(Oc2ccc(C(F)(F)F)cc2Cl)ccc1[N+](=O)[O-]
active: [2] 54.5 µM | [4] 54.5 µM
inactive: [1] | [3] | [5] | [6]

CNC(=O)Oc1cccc2c1OC(C)(C)O2
inactive: [1] | [2] | [3] | [4] | [5] | [6]

NCc1cccnc1
inactive: [1] | [2] | [3] | [4] | [5] | [6]

O=C1C=CC(=O)C=C1
inactive and 9.69 µM (active): [2] | [3]
inactive and 10.9 µM (active): [4]
inactive: [1] | [5] | [6]

CCN(CC)C(=O)SCc1ccc(Cl)cc1
active: [2] 43.3 µM | [3] 21.7 µM | [4] 24.3 µM
inactive: [1] | [5] | [6]
